Results: ChEMBL document CHEMBL1201862, “PubChem BioAssay data set” (2004)
In all, about 44,000 sequences went through this assay and about 3,500 (8%) were called active. Cut-off read from the data, not from the text of the source: active = GI50 up to about 1.1 µM and inactive = higher. These entries were drawn from the full list. Potency and affinity values are given separately.

These substances were tested on PC-3.

| Substance | GI50 [µM] |
| --- | --- |
| [Bis(aminomethyl)pentamethylenesilane]tetrachloropaltinum(IV), CHEMBL2146204 | 1.83 |
| [Bis(aminomethyl)dimethylsilane]tetrachloroplatinum(IV), CHEMBL2146190 | 22.9 |
| [Bis(aminomethyl)tetramethylenesilane]tetrachloropaltinum(IV), CHEMBL2146189 | 8.36 |
| CISPLATIN, CHEMBL11359 | 5.01 |
| [Bis(aminomethyl)tetramethylenesilane]dichloropaltinum(II), CHEMBL2146205 | 7.19 |
| [Bis(aminomethyl)pentamethylenesilane]dichloropaltinum(II), CHEMBL2146202 | 1.64 |
